In paper PMC4336329 (PLoS ONE, 2015):
In all, about 310,000 compounds went through this assay and about 14,000 (4.5%) showed an effect of 50% or more. The effect is printed as a negative number. The list comes from a sample in which strong results are over-represented; it also holds similar structures and randomly drawn compounds.

molecular target: human ether-à-go-go-related gene (hERG) potassium channel (human, UniProt Q12809); assay: primary screen, population patch clamp on CHO cells stably expressing hERG; higher = less effect of the substance
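Note: peak tail current of the secondary pulse compared with the same well before compound.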

human ether-à-go-go-related gene (hERG) potassium channel, sequence (Q12809 whole entry, looked up): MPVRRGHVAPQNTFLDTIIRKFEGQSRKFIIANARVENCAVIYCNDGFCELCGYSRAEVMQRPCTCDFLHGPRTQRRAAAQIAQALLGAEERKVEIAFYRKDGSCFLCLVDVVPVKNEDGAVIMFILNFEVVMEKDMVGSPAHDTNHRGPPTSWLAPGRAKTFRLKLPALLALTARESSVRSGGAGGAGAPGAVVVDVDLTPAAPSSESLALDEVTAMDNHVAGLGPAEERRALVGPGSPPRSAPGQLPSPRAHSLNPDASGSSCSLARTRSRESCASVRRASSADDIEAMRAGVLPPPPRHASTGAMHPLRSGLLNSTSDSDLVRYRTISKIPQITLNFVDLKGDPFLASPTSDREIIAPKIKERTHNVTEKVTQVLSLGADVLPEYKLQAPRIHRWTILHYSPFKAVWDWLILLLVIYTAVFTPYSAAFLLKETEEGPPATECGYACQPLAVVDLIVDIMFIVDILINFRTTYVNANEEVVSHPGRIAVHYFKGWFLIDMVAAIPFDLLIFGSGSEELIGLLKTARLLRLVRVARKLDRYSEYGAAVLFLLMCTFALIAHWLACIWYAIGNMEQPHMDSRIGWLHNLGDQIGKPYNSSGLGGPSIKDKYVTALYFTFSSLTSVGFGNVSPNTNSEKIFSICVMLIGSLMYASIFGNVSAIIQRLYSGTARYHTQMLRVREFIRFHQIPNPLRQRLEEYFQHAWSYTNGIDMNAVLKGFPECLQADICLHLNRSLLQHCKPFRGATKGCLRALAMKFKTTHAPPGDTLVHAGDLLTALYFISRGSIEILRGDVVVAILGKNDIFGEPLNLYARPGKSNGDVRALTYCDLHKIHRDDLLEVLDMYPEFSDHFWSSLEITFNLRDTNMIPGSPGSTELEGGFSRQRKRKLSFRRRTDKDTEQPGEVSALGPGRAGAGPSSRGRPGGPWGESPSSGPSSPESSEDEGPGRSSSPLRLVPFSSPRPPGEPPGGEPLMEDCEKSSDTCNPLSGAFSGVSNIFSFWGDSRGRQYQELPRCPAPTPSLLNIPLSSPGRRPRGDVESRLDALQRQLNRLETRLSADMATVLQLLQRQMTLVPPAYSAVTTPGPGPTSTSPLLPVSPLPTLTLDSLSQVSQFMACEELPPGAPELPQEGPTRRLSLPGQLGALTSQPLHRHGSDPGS

Row | SMILES | hERG current change (%, negative = inhibition) at 10uM [%]
1 | O=C(c1ccc(Cn2cnnn2)cc1)N1CCCC(Nc2ccc(F)cc2)C1 (stereo not drawn) | -0.196
2 | COc1cnc(SC)nc1Nc1ccc(C#N)cc1 | -66.8
3 | O=C1CC(NNc2nc3ccccc3s2)C(=O)N1c1ccc(F)cc1 (stereo not drawn) | 3.25
4 | CCOC(=O)N1CCN(C(=O)/C(=C/c2ccc(OC)cc2)NC(=O)c2ccccc2)CC1 | -68.4
5 | CC(=O)c1ccc(N2CCN(CC(O)COCc3ccco3)CC2)cc1 (stereo not drawn) | -56.3
6 | Cc1ccc(C(c2nnnn2CC2CCCO2)N2CCN(C)CC2)cc1.Cl (stereo not drawn) | -7.48
7 | O=C(COC(=O)c1cccc(OC(F)F)c1)NC(=O)NC1CCCCC1 | 11.1
8 | CCOC(=O)C(Cc1ccccc1)(NC(C)=O)C(=O)OCC | 7.61
9 | O=C(c1ccc2ccccc2c1)N1CCc2ccccc21 | 3.51
10 | Cc1cnc(NC(=O)CN2CCN(c3ccccc3F)CC2)s1.Cl | 12.2
11 | COc1ccc(-c2cc(C(=O)N3CCN(c4ccccn4)CC3)c3ccccc3n2)cc1 | -5.51
12 | Cc1ccc(N(CC(O)CN2CCCC2)S(=O)(=O)c2ccccc2)cc1 (stereo not drawn) | -68.2
13 | c1ccc(Nc2nc(N3CCCCC3)nc(N3CCCCC3)n2)cc1 | -4.68
14 | CCOc1ccc(C(=O)Nc2ccc(C(F)(F)F)n(C)c2=O)cc1 | 14.5
15 | OC(CSc1ccccc1Cl)CN1CCN(c2ccccc2F)CC1 (stereo not drawn) | -30.7
16 | O=C(Cc1ccc([N+](=O)[O-])cc1)N1CCCc2ccccc21 | -41.1
17 | COC(=O)c1cccc(Cn2cc([N+](=O)[O-])cn2)c1 | 8.41
18 | COCCNC(=O)c1cccc(OC2CCN(Cc3ccc(F)cc3OC)CC2)c1 | -23.1
19 | Cc1nn(C(C)C(=O)NC2CCC(C)CC2)c(=O)c2nn(-c3ccccc3)c(C)c12 (stereo not drawn) | -28.3
20 | O=C(C1CCCN(S(=O)(=O)c2cccc3nonc23)C1)N1CCC(Cc2ccccc2)CC1 (stereo not drawn) | -30.9
21 | C=C(C)COc1ccc(-c2[nH]ncc2Oc2ccccc2OCC)c(O)c1 | 4.65
22 | Cc1ccccc1-c1noc(N)c1C#N | 0.198
23 | O=C(CN1CCN(Cc2ccc3c(c2)OCO3)CC1)Nc1ccc2c(c1)OCO2 | -72.5
24 | O=C(CSc1nc(=O)n(CCCN2CCOCC2)c2c1CCC2)Nc1cccc(F)c1 | -37.4
25 | O=C(CSc1nnnn1-c1cccnc1)NCc1cccs1 | 9.62
26 | CSc1ccc(CN2CCN(C(=O)c3ccc([N+](=O)[O-])cc3)CC2)cc1.O=C(O)C(=O)O | -77.2
27 | O=C1N(C2CCCC2)C[C@@H]2C[C@@H](c3cccn3-c3ccccn3)N3CCC[C@@]123 | -62.6

Row | SMILES | hERG current change (%, negative = inhibition) at 10uM [%]
28 | CCCc1cc(N2CCCC(C(=O)Nc3c(OC)cccc3OC)C2)n2ncnc2n1 (stereo not drawn) | -10.7
29 | CCn1c(CN2CCN(Cc3ccc(C)cc3)C(CCO)C2)nc2ccccc21 (stereo not drawn) | -74.7
30 | COc1cccc(OC)c1OCC(O)CN1CCN(c2ccc(F)cc2)CC1.Cl (stereo not drawn) | -74.9
31 | COc1ccc2nc(N3CCCC3)[nH]c2c1.Cl | -15.7
32 | Cc1cc(C)nc(N(C#N)CC(=O)N2CCC(C(N)=O)CC2)n1 | 20.1
33 | COc1ccc(Br)c(C(=O)N2CCN(S(=O)(=O)c3cccs3)CC2)c1 | -9.75
34 | CCC1(c2ccccc2)NC(=O)N(CC(=O)Nc2ccc3c(c2)OCO3)C1=O (stereo not drawn) | -6.09
35 | CCN(CC)CCNC(=O)c1cn(C)c2ccc(S(=O)(=O)N(C)C3CCCCC3)cc2c1=O | -42.8
36 | O=C(Nc1cc(Cl)ccc1O)C1CC(c2ccccc2O)=NO1 (stereo not drawn) | -5.36
37 | Cc1cc(C)cc(-n2ccnc2SCC(=O)Nc2ccc3c(c2)OCCO3)c1 | -14.2
38 | CCOc1ccc(C(=O)NC2CCN(C(=O)Nc3ccc(F)cc3)CC2)cc1 | 0.481
39 | O=c1c(-c2ccc(Cl)cc2)coc2c(CN3CCCCC3)c(O)ccc12 | -32.7
40 | CC[n+]1c(/C=C2\C=C(C)CC(C)(C)C2)sc2ccccc21.[I-] | -39.7
41 | Cc1ccc(NC(=O)NCCN2CCCCC2)cc1C | -15.8
42 | CCN(Cc1ccccc1)C(=O)c1c(-c2ccccc2Cl)noc1C | -9.34
43 | CCN(CC)S(=O)(=O)c1ccc(NS(=O)(=O)c2ccc(C)c(C)c2)cc1 | -21.6
44 | O=S(=O)(c1ccc(OC(F)(F)F)cc1)N1CCC(O)(c2cccc(C(F)(F)F)c2)CC1 | -4.35
45 | CC(C)COC(=O)Nc1ccccc1C(=O)N1CCOCC1 | 9.75
46 | CC(Sc1nnc(C2CC2)n1C1CC1)C(=O)Nc1cccc(S(=O)(=O)N(C)C)c1 (stereo not drawn) | -19.5
47 | O=C1COc2ccc(C(=O)COc3ccc([N+](=O)[O-])cc3)cc2N1 | 8.2
48 | CCCCn1c(N)c(N(CCC(C)C)C(=O)c2cc(Cl)nc3ccccc23)c(=O)[nH]c1=O | 15.2
49 | c1ccc2sc(-c3ccc4c(c3)OCO4)nc2c1 | -3.16
50 | COc1ccc(OC)c(NC(=O)c2cc(S(=O)(=O)N(C)C)ccc2N2CCCC2)c1 | -68.1
51 | COc1ccc(NC(=O)c2ccc(Cl)nc2)cc1S(=O)(=O)N1CCOCC1 | -10.5
52 | CCn1ncc(CN2CCCC(C(=O)Nc3cccc(-c4cc5ccccc5[nH]4)c3)C2)c1C (stereo not drawn) | -56.7
53 | COc1ccc(SC[C@H](Cc2ccccc2)N2CC[C@@H](C)CCC2=O)cc1 | -20.1
54 | CCOC(=O)c1c(-c2ccc(OC)cc2)oc2ccc(O)cc12 | 13.1
